Screening results (PubChem)
KB-3-1 tox: kills parental KB-3-1 adenocarcinoma cells. KB-3-1 viability, CellTiter-Glo ATP luminescence, 72 h. Potency, µM (top dose mostly 46.1 µM), hits mostly cytotoxic. 400,000 compounds, 1.4% hits. AID 1347075; further: on the % scale 0 is the no-effect control and ±100 the full control effect; nearly all actives have a fitted effect of over 60% in size
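Viability of parental KB-3-1 cells, measured by CellTiter-Glo luminescence, followed a 72 h incubation at 37 °C with pinned compounds in phenol-red-free DMEM containing 10% FBS.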
SW480 rerep: DNA re-replication induction in SW480 cells; SW480 DNA re-replication, Hoechst DNA content imaging, 48 h; 340,000 compounds, 1.8% hits; Potency, µM (top dose mostly 46.1 µM), without a hit: top-dose re-replication activation, most hits filed as activators; further: % of control where 0% means no effect; nearly all actives have a fitted effect of over 55% in size
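Per well, 250 cells were exposed to pinned compound for 48 hr. Nuclear DNA was visualised with Hoechst (40 min, 37 C) and total object intensity recorded by fluorescence scanning.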
KB-V1 MDR tox: KB-V1 MDR subline cytotoxicity; KB-V1 MDR cells viability, CellTiter-Glo, 72 h; Potency, µM (top dose mostly 46.1 µM), usual class: cytotoxic; 400,000 compounds, 3.4% hits; further: on the % scale 0 is the no-effect control and ±100 the full control effect; nearly all actives have a fitted effect of over 60% in size
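Compound-treated KB-V1 multidrug-resistant cells, 72 h, 37 degrees C; viability by CellTiter-Glo. Fitted qHTS curves give the values.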
MCF10A rerep: DNA re-replication induction in MCF 10a cells. MCF 10A DNA re-replication, Hoechst nuclear intensity, 48 h. Potency, µM (doses to about 46.1 µM), without a hit: at the top dose activity, positive = re-replication, hits mostly activators. 350,000 compounds, 2.9% hits. AID 624296; further: % of control where 0% means no effect; nearly all actives have a fitted effect of over 50% in size
ELG1 DNA repair: blocks ELG1-dependent DNA repair in HEK293T cells. HEK293T ELG1-luciferase reporter, luminescence, 16 h; DNA damage induced by 5-fluorouridine. Potency, µM (titrated, usually from 46.1 µM), inactives show at the highest dose activity change, negative = inhibition, usual class: inhibitors. 330,000 compounds, 2.3% hits. AID 504467; further: on the % scale 0 is the no-effect control and ±100 the full control effect; nearly all actives have a fitted effect of over 55% in size
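In this reporter screen, reduction of luminescence relative to DMSO vehicle indicated activity. Compounds and 5-fluorouridine were added together to 2,000 cells per well, incubated for 16 hr at 37 °C, then developed with ONE-Glo.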
ELG1 FLuc counter: luciferase inhibition in cell-free luciferin readout for ELG1 hits; shares compounds with ELG1 DNA repair; Potency, µM (highest dose often 46.1 µM), without a hit: at the highest dose activity change, negative = inhibition, hits mostly inhibitors; cell-free firefly luciferase luminescence counter-screen, ViewLux; AID 624247; 350 compounds, 3% hits; further: on the % scale 0 is the no-effect control and ±100 the full control effect
ELG1-Luc inh: confirmation of human ELG1-dependent DNA repair inhibitors; shares compounds with ELG1 DNA repair; 670 compounds, 68% hits; AID 624248; HEK293T ELG1-luciferase levels, luminescence; cells co-treated with 5-fluorouridine; Potency, µM (series often up to 46.1 µM), inactives show at the top dose activity change, negative = inhibition, actives largely listed as inhibitors; further: on the % scale 0 is the no-effect control and ±100 the full control effect; nearly all actives have a fitted effect of over 55% in size
ELG1 MMS Luc: inhibits ELG1-dependent repair under MMS stimulation in HEK293T cells | shares compounds with ELG1 DNA repair | HEK293T luciferase-tagged ELG1 level, MMS stimulated | Potency, µM (top dose mostly 46.1 µM), without a hit: at the highest dose activity change, negative = inhibition, usual class: inhibitors | 670 compounds, 53% hits | AID 624249; further: on the % scale 0 is the no-effect control and ±100 the full control effect; nearly all actives have a fitted effect of over 60% in size
ELG1 5-FU: confirmation of ELG1 repair inhibitors: viability with 5FU | Potency, µM (doses to about 46.1 µM), without a hit: at the top dose activity change, negative = viability loss, hits mostly cytotoxic | 670 tested, under 10 active | cell viability with 5-FU, ELG1-dependent repair | shares compounds with ELG1 DNA repair;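 further: ELG1-luc HEK293T cells cotreated with 5-fluorouridine at 10 µM final; viability measured 16 h after compound addition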
ELG1 MMS cell: confirmation of ELG1 repair inhibitors: viability with MMS. Cell viability with MMS, ELG1-dependent DNA repair. Potency, µM (highest dose often 46.1 µM), without a hit: at the top dose activity change, negative = viability loss, most hits filed as cytotoxic. shares compounds with ELG1 DNA repair. 670 compounds, 33% hits;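 further: ELG1-luc HEK293T cells co-treated with 10 µM MMS; viability read 16 h after compound addition; on the % scale 0 is the no-effect control and ±100 the full control effect; nearly all actives have a fitted effect of over 60% in size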
Cell viab unstim: unstimulated viability counter-screen for ELG1 repair hits | shares compounds with ELG1 DNA repair | cell viability counter-screen, unstimulated, luminescence | Potency, µM (doses to about 45.9 µM), for the others: top-dose activity change, negative = loss of viability, actives largely listed as cytotoxic | 900 compounds, 8% hits | AID 624252;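 further: compound exposure lasted 16 hours before reading; on the % scale 0 is the no-effect control and ±100 the full control effect; nearly all actives have a fitted effect of over 55% in size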
FLuc enzyme: firefly luciferase inhibition counter-screen; purified firefly luciferase, luminescence counter-screen; 350 compounds, 10% hits; Potency, µM (series often up to 57.5 µM), without a hit: top-dose activity, negative = inhibition, hits mostly inhibitors; shares compounds with ELG1 DNA repair; further: on the % scale 0 is the no-effect control and ±100 the full control effect
Active calls of the source: *; i = inactive; ? = inconclusive; . = no result given; ! = a repeat was not active; [ ] = dose if it differs, or a comment. Most compounds without a hit are left out; they make up all but 8.2% or so of the library. The call rests on the fitted dose curve; in most records, active means well fitted curve in the direction sought with a large enough effect; inconclusive means small, poorly fitted or top-dose-only effect, or another doubt; inactive means no such curve, though single readings can be large; an effect the other way counts as inactive or inconclusive. Potency means the concentration at half of the fitted maximal effect.

SMILES	KB-3-1 tox	SW480 rerep	KB-V1 MDR tox	MCF10A rerep	ELG1 DNA repair	Cell viab unstim	others
O=C(CSc1ncnc2sccc12)N1CCCCC1	.	-7%	.	4%	?	-5%
CCc1cccc(NC(=O)C2CCCN(c3ncnc4c3nc3n4CCCCC3)C2)c1 (centres undefined)	i	-5%	i	?	18µM*	?	ELG1 FLuc counter=-8%;ELG1-Luc inh=14µM*;ELG1 MMS Luc=22µM*;ELG1 5-FU=1%;ELG1 MMS cell=-6%;FLuc enzyme=-6%
Cn1cccc1C(=O)OCC(=O)Nc1ccc2c(c1)OCCO2	i	-4%	i	-1%	?	?	ELG1 FLuc counter=3%;FLuc enzyme=2.1µM*
CCc1ccccc1OCC(=O)Nc1cc(S(=O)(=O)N(CC)CC)ccc1N1CCOCC1	i	-15%	i	?	2.6µM*	?	ELG1-Luc inh=4.4µM*;ELG1 MMS Luc=20%;ELG1 5-FU=?;ELG1 MMS cell=-3%
O=C(Nc1cccc(-c2nc3ccccc3o2)c1)C(F)(F)F	i	.	i	.	.	.
CCc1cccc(NC(=O)Cn2cc(C=O)c3ccccc32)c1	?	1%	21µM*	3%	3.7µM*	-18%	ELG1-Luc inh=?;ELG1 MMS Luc=2.5µM*;ELG1 5-FU=1%;ELG1 MMS cell=2.8µM*
COc1ccccc1NC(=O)CSc1nnc(-c2ccccc2)o1	?	-1%	i	0%	?	?
COc1ccc(-c2ccc(CN3C(CC(C)C)C(=O)N(Cc4cn(CCC5OCCO5)nn4)CCS3(=O)=O)cc2)cc1OC (centres undefined)	i	.	i	.	.	.
O=C(CSc1nnc(-c2csc3c2CCCC3)o1)Nc1ccccc1	?	-15%	i	2%	?	?	ELG1 FLuc counter=30%;FLuc enzyme=-15%
COc1ccc(C(=O)Nc2cccc(C(C)=O)c2)c(OC)c1OC	i	-1%[9.22 µM]	i	30%	?	.
Cc1ccc(C)c(C(O)c2ncc(-c3ccccc3F)[nH]2)c1 (centres undefined)	i	.	i	.	.	.
COc1ccc(N2CCN(C(=O)CN3CCN(c4nc(-c5ccc(F)cc5)cs4)CC3)CC2)cc1	23µM*	?	?	?	2.1µM*	?	ELG1-Luc inh=14µM*;ELG1 MMS Luc=4µM*;ELG1 5-FU=-16%;ELG1 MMS cell=4.4µM*
O=C(CSc1nnc(Cc2ccccc2)o1)Nc1ccc(Br)cn1	i	5%	i	-185%[0.0737 µM]	18%	10%	ELG1 FLuc counter=18%;FLuc enzyme=5%
CCOC(=O)c1c(C)[nH]c(C(=O)Nc2cc(OCC)c(N3CCOCC3)cc2OCC)c1C	i	1%	i	-8%	4.6µM*	-16%	ELG1-Luc inh=5.6µM*;ELG1 MMS Luc=19%;ELG1 5-FU=?;ELG1 MMS cell=0%
CCCS(=O)(=O)NC(=O)C1(C)CCN(C(=O)Cc2cccc(OC)c2)C1 (centres undefined)	?	.	i	.	.	.
Cc1ccc(C)c(N2CCN(C(=O)CCc3nc(-c4cccc(Cl)c4)no3)CC2)c1	i	8%	i	?	?	-7%
COc1ccc(S(=O)(=O)NCCc2sc(C)nc2C)cc1	i	.	?	.	.	.
CC(=O)Nc1ccc(-c2nnc(SCc3ccccc3)n2C)cc1	?	.	i	.	.	.
CCCn1nnc(NC(=O)C(C)Oc2ccc(Cl)cc2Cl)n1 (centres undefined)	i	-8%	?	2%	0%	.
Cc1c(C(=O)NC2=NCCS2)cccc1[N+](=O)[O-]	i	-6%	?	-1%	0%	.
c1ccc2sc(SSc3nc4ccccc4s3)nc2c1	.	-1%	.	-2%	.	.
Cc1cc(Nc2nc3ccccc3nc2Cl)n(-c2ccccc2C)n1	i	4%	i	?	-1%	.
Cc1cc(=O)oc2cc(OCC(=O)N3CCN(C(=O)C4COc5ccccc5O4)CC3)ccc12 (centres undefined)	i	6%	i	11%	1.2µM*	-8%	ELG1-Luc inh=2.2µM*;ELG1 MMS Luc=?;ELG1 5-FU=?;ELG1 MMS cell=?
O=C(CSc1nnc(-c2cccnc2)o1)Nc1ccccn1	i	-4%	?	6%	?	?	ELG1 FLuc counter=193%;FLuc enzyme=-3%
O=C(CSc1ccc2nnc(-c3ccc(Cl)cc3)n2n1)N1CCCc2ccccc21	?	.	?	12%	?	.
SMILES	KB-3-1 tox	SW480 rerep	KB-V1 MDR tox	MCF10A rerep	ELG1 DNA repair	Cell viab unstim	others
O=C(C1CCCN(c2ncnc3c2nc2n3CCCCC2)C1)N1CCN(c2ccccc2F)CC1 (centres undefined)	i	-12%	i	-1%	9.2µM*	?	ELG1 FLuc counter=-7%;ELG1-Luc inh=11µM*;ELG1 MMS Luc=25µM*;ELG1 5-FU=-7%;ELG1 MMS cell=-8%;FLuc enzyme=-5%
Cc1ccc2oc(=O)c(S(=O)(=O)c3ccc(F)cc3)cc2c1	i	.	i	.	.	.
CC1(C)CC(=O)C=C(c2cccc(O)c2)C1	i	2%	i	10%	8%	.
COc1ccc(CCNC(=O)c2ccc(CS(=O)(=O)Cc3ccc(C)cc3)o2)cc1OC	i	.	?	.	.	.
O=C1c2cccc(OCc3ccc(F)cc3)c2CCN1Cc1ccccc1	16µM*	-2%	?	?	?	?	ELG1-Luc inh=?;ELG1 MMS Luc=4.4µM*;ELG1 5-FU=-10%;ELG1 MMS cell=6.3µM*
COc1ccc(CCN2C(=O)c3cccc4c(C(=O)N5CCCCC5)ccc(c34)C2=O)cc1OC	i	-1%	2.9µM*	?	3.7µM*	14µM*	ELG1-Luc inh=7.9µM*;ELG1 MMS Luc=7.9µM*;ELG1 5-FU=?;ELG1 MMS cell=11µM*
Cc1cc2nc(-c3ccccc3)c(Cc3cccc(Cl)c3)n2c(C)c1Br	i	.	i	.	.	.
CCn1c(=O)sc2cc(NS(=O)(=O)c3ccc(C)cc3)ccc21	i	.	i	.	.	.
